This is an account of results in the supplement of paper PMC9262897, “Low-cost anti-mycobacterial drug discovery using engineered E. coli” (Nature Communications, 2022).

Where a name gives a salt, the structure may show the parent alone. ± gives the standard deviation of the averaged measurements.

The subject of the assay is E. coli TESEC Alr+ wild-type control. Kind of assay: growth (OD600 after 10 h); higher = more growth (less inhibition). Conditions: compound 0.1 mM; raw OD600 reference: median of DMSO wells 0.241, cell-free background 0.041. On the procedure: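 TESEC Mtb Alr E. coli, or the Alr+ wild-type control, in 384-well plates with Prestwick library compounds at 0.1 mM and 1% DMSO, across arabinose induction levels of 1E3 to 1E7 nM. Growth is read as OD600 after 10 h at 37 °C in triplicate biological replicates.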
With `CCC(=O)O[C@@](Cc1ccccc1)(c1ccccc1)[C@@H](C)CN(C)C` [Levopropoxyphene napsylate], the growth came out at 0.178 ± 0.0045. Next, `COP(=O)(OC)C(O)C(Cl)(Cl)Cl` (stereo not drawn) [Trichlorfon]: 0.249 ± 0.0088; `CCN[C@@H](C)Cc1cccc(C(F)(F)F)c1` [Dexfenfluramine hydrochloride]: 0.23 ± 0.013; `CN1C(=O)CCS(=O)(=O)C1c1ccc(Cl)cc1` (stereo not drawn) [Chlormezanone]: 0.244 ± 0.0034. For `O=c1c2ccccc2[se]n1-c1ccccc1` [Ebselen], the growth turned out to be 0.067 ± 0.0015.

In turn, `C[C@@H]1CN([C@H]2CC[C@](C#N)(c3ccc(F)cc3)CC2)CC[C@]1(C(=O)O)c1ccccc1` [Levocabastine hydrochloride] came in with a growth of 0.215 ± 0.0053. Next, `C[N+]12CCC(CC1)C(OC(=O)C(O)(c1ccccc1)c1ccccc1)C2` (stereo not drawn) [Clidinium bromide]: 0.239 ± 0.0044; `C[C@]12CCC(=O)C(O)=C1CC[C@@H]1[C@@H]2CC[C@]2(C)C(=O)CC[C@@H]12` [Formestane]: 0.115 ± 0.0066. Under `NCCCNCCSP(=O)(O)O` [Amifostine] stands 0.25 ± 0.0069; under `CC(C)(N)Cc1ccccc1` [Phentermine hydrochloride], 0.232 ± 0.0076. Under `CN[C@@H]1C[C@@H](c2ccc(Cl)c(Cl)c2)c2ccccc21` [Indatraline hydrochloride] stands 0.0397 ± 0.00076. `C[C@@H]1CC[C@H]2[C@@H](C)C(=O)O[C@@H]3O[C@@]4(C)CC[C@@H]1[C@]32OO4` [Artemisinin]: the growth came to 0.125 ± 0.01.

In the case of `CCCC[N+]1(C)[C@@H]2CC(OC(=O)[C@H](CO)c3ccccc3)C[C@H]1[C@@H]1O[C@@H]12` (stereo partly drawn) [Butylscopolammonium (n-) bromide], the growth was 0.225 ± 0.0045.
